Screening data as filed in PubChem.
Rows were chosen to be rich in hits. Some 18% of all compounds tested hit in one or more screens of this group.
Six1-Eya2 blk – qHTS Assay for Inhibitors of the Six1/Eya2 Interaction; AlphaScreen GST-Six1/His-Eya2 binding, biochemical; hits give low values; activity change, % (concentration not given with the values); 0.56% of 360,000 active; in the data active means activity change below about -65%; inconclusive means mostly about -30% to -63%
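AlphaScreen with GST-Six1 and His-Eya2 (5X mix: 250 nM and 500 nM), glutathione donor and nickel acceptor beads; buffer 50 mM Tris pH 8.0, 300 mM NaCl, 1 mM TCEP; 1 h at 37 C in the dark.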
CtBP-E1A inh – qHTS Assay for Inhibitors of the CtBP/E1A Interaction; AlphaScreen GST-E1A/His-CtBP binding, 1536-well; hits give low values; 0.49% of 340,000 active; activity change, % (test concentration not listed); AID 651724, 2012; CtBP / adenovirus E1A interaction (AlphaScreen); in the data active means activity change below about -65%; inconclusive means mostly about -30% to -63%
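In 5 uL wells, 23 nL compound meets equimolar GST-E1A and His-CtBP (5X stock 125 nM each) for 2 h, 37 °C. Beads (5X, 50 ug/mL) then 1 h, 37 °C, dark.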
TDP1 inh – qHTS Assay for Inhibitors of Tyrosyl-DNA Phosphodiesterase (TDP1). recombinant TDP1, AlphaScreen DNA substrate cleavage. Potency, µM (top dose mostly 130 µM), inactives show at the top dose activity change, negative = inhibition, hits mostly inhibitors. 0.28% of 350,000 active; further: potency means the concentration at half of the fitted maximal effect; nearly all actives have a fitted effect of over 40% in size
Target sequence (Q9NUW8 whole entry, looked up): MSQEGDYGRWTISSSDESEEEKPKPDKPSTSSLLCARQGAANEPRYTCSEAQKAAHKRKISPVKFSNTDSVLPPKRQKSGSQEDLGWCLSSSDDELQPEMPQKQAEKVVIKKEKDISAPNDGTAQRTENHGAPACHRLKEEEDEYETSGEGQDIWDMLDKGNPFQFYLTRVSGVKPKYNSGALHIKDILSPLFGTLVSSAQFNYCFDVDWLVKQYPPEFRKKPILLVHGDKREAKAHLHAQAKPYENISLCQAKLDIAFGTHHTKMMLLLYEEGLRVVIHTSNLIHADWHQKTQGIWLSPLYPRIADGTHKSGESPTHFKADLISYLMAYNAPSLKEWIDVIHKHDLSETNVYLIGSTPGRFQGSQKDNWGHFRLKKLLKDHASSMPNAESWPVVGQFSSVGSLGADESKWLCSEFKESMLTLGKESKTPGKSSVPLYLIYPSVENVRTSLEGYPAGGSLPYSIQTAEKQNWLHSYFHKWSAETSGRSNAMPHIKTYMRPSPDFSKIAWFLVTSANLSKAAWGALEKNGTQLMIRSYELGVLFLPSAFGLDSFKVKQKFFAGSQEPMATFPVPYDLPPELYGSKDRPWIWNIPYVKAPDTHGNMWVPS
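E. coli-derived human Tdp1, 1 nM final. Cpd preinc 15 min RT; substrate 15 nM final, 5 min RT; AS bead mix 10 ug/ml final, 10 min RT. Signal loss = tyrosine-FITC cleavage. No-enzyme wells = max signal.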
DT40 TDP1 CPT – qHTS for Inhibitors of human tyrosyl-DNA phosphodiesterase 1 (TDP1): qHTS in cells in presence of CPT. AID 686979, 2013. chicken DT40 Tdp1-/-;hTDP1 cells + 20 nM CPT, ATP luminescence, 48 h. Potency, µM (doses to about 46.2 µM), without a hit: top-dose activity change, negative = growth inhibition, hits mostly inhibitors. 12% of 420,000 active; further: potency means the concentration at half of the fitted maximal effect; nearly all actives have a fitted effect of over 55% in size
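Cell growth measured by CellTiter-Glo luminescence after a minimum 48 h, 37 C compound exposure with 20 nM CPT in Tdp1-knockout DT40 cells stably expressing hTDP1, seeded 400/well; qHTS titration format.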
TDP1 cell noCPT – qHTS for Inhibitors of human tyrosyl-DNA phosphodiesterase 1 (TDP1): qHTS in cells in absence of CPT; DT40 Tdp1-/- hTDP1 cells, no CPT, ATP luminescence, 48 h; AID 686978, 2013; Potency, µM (doses to about 46.2 µM), for the others: top-dose activity change, negative = growth inhibition, actives largely listed as inhibitors; 15% of 420,000 active; further: potency means the concentration at half of the fitted maximal effect; nearly all actives have a fitted effect of over 55% in size
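Growth kinetics read by CellTiter-Glo luminescence after ≥48 hr at 37 °C. Cells: DT40 Tdp1-/- stably carrying human TDP1, 400 per well, compound exposure in the absence of CPT (DMSO vehicle).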
IL1B secr inh – qHTS for Inhibitors of Inflammasome Signaling: IL-1-beta AlphaLISA Primary Screen | THP-1 LPS/ATP IL-1B secretion, AlphaLISA, 16 h; hits give low values | 4.7% of 360,000 active | activity change, % at 57.5 µM; in the data active means activity change below about -50%; inconclusive means mostly about -30% to -49%
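Secreted IL-1B measured by AlphaLISA bead assay after 16 h compound exposure of THP-1 cells; compounds (final up to 57.5 uM) added 1 h before LPS (250 ng/mL) and ATP (1.25 mM) stimulation; lower signal means less secretion.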
The depositor's hits bear a star; ? = inconclusive; · = no result given; [ ] = dose if it differs, or a comment. Unless noted, the call rests on the fitted dose curve; in most records, active means well fitted curve in the direction sought with a large enough effect; inconclusive means small, poorly fitted or top-dose-only effect, or another doubt; inactive means no such curve, though single readings can be large; an effect the other way counts as inactive or inconclusive. On the % scale 0 is the no-effect control and ±100 the full control effect.

SMILES | Six1-Eya2 blk | CtBP-E1A inh | TDP1 inh | DT40 TDP1 CPT | TDP1 cell noCPT | IL1B secr inh
CCCCCC(=O)Nc1cccc(C2=NOC3(C2)C[C@@H](C(N)=O)N(C(=O)c2cc([N+](=O)[O-])cc([N+](=O)[O-])c2C)C3)c1 (some centres not stated) | -3.6 | -1.5 | 3.5% | ? | ? | -8.9
CCCCc1nnc(NC(=O)CN2C(=O)c3ccccc3C2=O)s1 | 2.6 | 7.7 | 2.6% | 0.8% | 0.6% | 0.0
CCOC(=O)N1CCN(c2ccc(S(=O)(=O)N3CCOCC3)cc2[N+](=O)[O-])CC1 | -5.5 | 2.5 | 4.4% | -27.4% | -28.5% | 11.6
O=C1C2CC=CCC2C(=O)N1c1ccc(NCCc2ccccc2)c([N+](=O)[O-])c1 (configuration not stated) | -19.8 | -13.9 | 5.4% | ? | 23.1µM* | 17.7
COc1cccc(-c2cc(C(=O)Nc3cc(OC)c(OC)c(OC)c3)no2)c1 | -4.6 | 3.9 | 2.2% | 11.6µM* | 9.2µM* | -26.5
C[C@H](c1ccccc1)N1C[C@H](COCc2ccccc2)Oc2cc(N3CCC[C@H]3CO)ccc2S1(=O)=O | -2.5 | 0.3 | · | ? | ? | 20.0
CO/C([O-])=N/c1c[n+](-c2ccc(C)cc2)no1 | 2.2 | 7.5 | 9.3% | ? | ? | 9.6
O=C(Nc1ccc2nn(-c3ccc(F)cc3)nc2c1)c1cccc2c(Cl)cccc12 | · | · | -1.9% | 10.3µM* | 20.6µM* | ·
Cc1c(OC(C)C(=O)NCCCN2CCOCC2)ccc2c1oc(=O)c1ccccc12 (configuration not stated) | -1.5 | -5.4 | 11.6% | ? | -28.4% | -7.0
O=[N+]([O-])c1ccc(S(=O)(=O)Nc2ccncc2)cc1 | 9.3 | -1.0 | · | 8.8% | 7.3% | -7.4
C/C(=N/NC(=O)c1ccncc1)c1ccc(NC(=O)c2ccc(Cl)cc2Cl)cc1 | 3.3 | 5.3 | 0.1% | -9.5% | -3.8% | 16.2
Cc1cc(CNC(=O)COc2ccc(F)cc2)c2ccccc2n1 | 4.2 | · | 2.7% | ? | 20.6µM* | 24.8
Cc1ccc(C)c(/C=C2\N=C(c3ccccc3F)OC2=O)c1 | -0.5 | · | -0.2% | ? | ? | -12.6
COc1ccc(-c2nc3c(=O)n(C)c(=O)nc-3n(C)n2)cc1 | · | · | 4.1% | 0.0891µM* | 0.447µM* | ·
CC1CCC2C(=O)N(c3ccc(Cc4ccncc4)cc3)C(=O)C2C1 (configuration not stated) | -0.8 | -5.9 | 1.2% | 5.8µM* | 10.3µM* | 0.0
CCC(C)c1ccc(O)c(NC(=S)NC(=O)c2cccs2)c1 (configuration not stated) | -15.6 | -12.4 | · | 13µM* | 23.1µM* | 1.6
CCn1c(CNc2ccc(F)cc2)nnc1SCC(=O)N1CCCc2ccccc21 | 5.6 | -7.0 | 3.2% | -25.8% | ? | -24.8
Cc1ccc(-c2cn3c(n2)sc2cc(C(=O)NC4CCCCCC4)ccc23)cc1 | · | · | -1.3% | 10.3µM* | 16.4µM* | ·
CCOc1ccccc1C(=O)Nn1c(C2CCC2)nc2ccccc2c1=O | 10.9 | -24.7 | 2.3% | 9.2µM* | 23.1µM* | 15.9
O=C(NCc1ccc2c(c1)OCO2)NC12CC3CC(CC(C3)C1)C2 | 3.3 | 4.7 | 3.8% | 20.6µM* | 18.4µM* | -1.5
CCCCCN1C(C(=O)c2ccccc2)=C(NC(=O)c2ccccc2Cl)c2ccccc2S1(=O)=O | · | · | 2.1% | ? | 8.2µM* | ·
